This is an account of results in PubChem BioAssay (Tox21).

Structures are written as SMILES. Values joined by “and” are separate entries in the source; they are usually repeats but may differ in a detail not shown here. Equal entries are not always repeated. Records with an inconclusive call do not appear. Entries that show only a call come without a potency. The source holds several records for some structures; these can differ, active in one and inactive in another. Active and inactive are the calls of the source. Unless noted, the call rests on the fitted dose curve; in most records, active means well fitted cell-killing curve with a large enough effect in the repeat runs; inconclusive means weak or mixed curves, or effect the other way; inactive means flat fitted curve, though single readings scatter.
Potency means the concentration at half of the fitted maximal effect.

A short description of one experiment: qHTS assay to identify small molecule antagonists of the sonic hedgehog signaling (Shh) pathway (AID 1259369; calls by dose curve; further: nearly all actives have a fitted effect of over 45% in size). As to conditions: NIH/3T3 Gli1-Luc reporter, Shh antagonist, luminescence 24 h; series mostly up to 92.4 µM; activity change, negative = inhibition: at the top concentration. In a few lines: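 Antagonist mode: compound added to 3T3 Gli1-Luc cells followed by conditioned-medium stimulation, 24 h at 37 C, 5% CO2. Inhibition taken as loss of Gli1-driven luciferase luminescence.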
Take `O=[N+]([O-])c1ccc(Nc2ccccc2)cc1`: the Potency is 17200 nM (active).

As for `CC[n+]1c(-c2ccccc2)c2cc(N)ccc2c2ccc(N)cc21`, the Potency is 17100 nM (active).

With `O=C(O)c1nn(Cc2ccc(Cl)cc2Cl)c2ccccc12`, the Potency result is “inactive”.

For the compound `O=NN(c1ccccc1)c1ccccc1`, the “activity change, negative = inhibition” value is -8.01% (inactive).

On to `c1ccc(C2CO2)cc1` (configuration not stated), for which the Potency result was “inactive”.

For the compound `C[N+](C)(C)CC(=O)[O-]`, the Potency entry is “inactive”.

Turning to `O=C1C(Cl)=C(Cl)C(=O)c2ccccc21`, the Potency is 1730 nM (active).

`CCC[CH2][Sn]([Cl])([CH2]CCC)[CH2]CCC`: the Potency was 307 nM (active).

As to `CC1CC(=O)O1` (configuration not stated), the Potency result was “inactive”.

On to `CCOP(=O)(O)OCC` (tested in a mixture with another compound), for which the Potency is 48.2 nM (active).

A short description of another experiment: qHTS assay to identify small molecule agonists of the androgen receptor (AR) signaling pathway in the presence of an antagonist - cell viability counter screen (AID 1259379). Further: nearly all actives have a fitted effect of over 25% in size.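 On activity change, negative = cytotoxicity: MDA-kb2 human breast cancer cells carrying an MMTV luciferase reporter.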 As to conditions: MDA-kb2 viability, CellTiter-Fluor, 16 h; series mostly up to 92.4 µM; activity change, negative = cytotoxicity: at the top concentration. In outline:
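Cytotoxicity counter-screen run in the same wells as the nilutamide-challenged (3.0 µM final) AR agonist assay in MDA-kb2 cells. Compounds tested at 15 concentrations for 16 h, 37 °C without CO2; CellTiter-Fluor fluorescence read.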
Regarding `N#CCCCCC#N`, the Potency entry is “inactive”.

For `Clc1ccc(C(Cl)(Cl)Cl)cc1`, the Potency entry was “inactive”.

As to `O=[N+]([O-])c1ccc(Cl)c([N+](=O)[O-])c1`, the Potency is 22 µM (active) and 21.7 µM (active).

`CCCCOCC1CO1` (configuration not stated): the Potency result is “inactive”.

As for `O=S(=O)(O)C(F)(F)C(F)(F)C(F)(F)C(F)(F)C(F)(F)C(F)(F)C(F)(F)C(F)(F)F`, the Potency entry is “inactive”.

Turning to `CNC(=S)S`, the Potency result is “inactive”.

With `CCOP(=S)(OCC)SCn1c(=O)oc2cc(Cl)ccc21`, the Potency entry is “inactive”.

Consider `C[C@]12CCC(=O)C=C1CC[C@@H]1[C@@H]2CC[C@@]2(C)[C@H]1CC[C@]2(C)O`, for which the Potency result was “inactive”.

As for `Cl`, the Potency result is “inactive”.

Turning to `Nc1ccc([N+](=O)[O-])cc1N`, the Potency was 61.1 µM (active) and 30.6 µM (active).

On to `CCOP(=S)(OCC)SCSC(C)(C)C`, for which the Potency entry is “inactive”.

As for `C=CC(=O)OCC(CC)(COC(=O)C=C)COC(=O)C=C`, the Potency is 62.8 µM (active) and 24.3 µM (active).

On to `CCCCC(C#N)(Cn1cncn1)c1ccc(Cl)cc1` (configuration not stated), for which the Potency result is “inactive”.

As to `C[N+](C)(C)CC(=O)O`, the Potency entry was “inactive”.

As to `CS(=O)(=O)NC(=O)c1cc(Oc2ccc(C(F)(F)F)cc2Cl)ccc1[N+](=O)[O-]`, the Potency entry was “inactive”.

Turning to `CC(C)=CC1C(C(=O)OCN2C(=O)C3=C(CCCC3)C2=O)C1(C)C` (configuration not stated), the Potency result is “inactive”.

In the case of `ClC(Cl)=C(Cl)C(Cl)=C(Cl)Cl`, the Potency entry is “inactive”.

With `O=C1Nc2ccc(Cl)cc2C(c2ccccc2)=NC1O` (configuration not stated), the Potency entry is “inactive”.

For the compound `COP(=S)(OC)Oc1ccc(S(=O)(=O)N(C)C)cc1`, the Potency result is “inactive”.

Consider `CCCCOCCOC(C)=O`, for which the Potency entry is “inactive”.

Turning to `NN=C(N)N`, the Potency entry is “inactive”.

For the compound `ClCC(Cl)CCl`, the Potency result is “inactive”.

As to `[Cl-].[Cl-].[Cl-].[Fe+3]`, the Potency result was “inactive”.

On to `C[N+](C)(C)C`, for which the Potency entry was “inactive”.

Turning to `CCC(=O)Nc1ccc(Cl)c(Cl)c1`, the Potency entry was “inactive”.

Take `CC(C)(C#N)N=NC(C)(C)C#N`: the Potency entry is “inactive”.

`O=[N+]([O-])c1ccc(Nc2ccccc2)cc1`: the Potency was 30.9 µM (active) and 30.6 µM (active).

Take `C[C@]12CC[C@H]3[C@@H](CCC4=CC(=O)CC[C@@H]43)[C@@H]1CC[C@@H]2O`: the Potency entry was “inactive”.

`CC[n+]1c(-c2ccccc2)c2cc(N)ccc2c2ccc(N)cc21`: the Potency was 24.2 µM (active) and 10.6 µM (active).

Turning to `O=C(O)c1nn(Cc2ccc(Cl)cc2Cl)c2ccccc12`, the Potency result is “inactive”.

Take `O=NN(c1ccccc1)c1ccccc1`: the Potency entry is “inactive”.

In the case of `c1ccc(C2CO2)cc1` (configuration not stated), the Potency entry is “inactive”.

Consider `C[N+](C)(C)CC(=O)[O-]`, for which the Potency result was “inactive”.

Regarding `O=C1C(Cl)=C(Cl)C(=O)c2ccccc21`, the Potency is 48.7 µM (active) and 54.5 µM (active).

Take `CCC[CH2][Sn]([Cl])([CH2]CCC)[CH2]CCC`: the Potency was 687 nM (active) and 1.54 µM (active).

`CC1CC(=O)O1` (configuration not stated): the Potency entry is “inactive”.

Consider `CCOP(=O)(O)OCC` (tested in a mixture with another compound), for which the Potency result is “inactive and 27.1 µM (active)”.

Another experiment in a line: qHTS assay to identify small molecule agonists of the estrogen receptor beta (ER-beta) signaling pathway - cell viability counter screen (AID 1259380). Further: nearly all actives have a fitted effect of over 30% in size. As to conditions: ER-beta-bla HEK293T viability, CellTiter-Glo luminescence, 16 h; series mostly up to 92.4 µM; activity change, negative = cytotoxicity: at the top concentration. In outline:
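Cell viability counter screen: CellTiter-Glo luminescence (30 min, room temperature) measured in the same wells as the beta-lactamase readout, after 16 hr compound exposure at 37C of ER-beta-bla HEK293T cells in 2% charcoal-stripped FBS medium.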
As for `N#CCCCCC#N`, the “activity change, negative = cytotoxicity” value is -2% (inactive).

As to `Clc1ccc(C(Cl)(Cl)Cl)cc1`, the “activity change, negative = cytotoxicity” value was -2.9% (inactive).

On to `O=[N+]([O-])c1ccc(Cl)c([N+](=O)[O-])c1`, for which the Potency was 27.7 µM (active) and 27.3 µM (active).

Take `CCCCOCC1CO1` (configuration not stated): the Potency result is “inactive”.

As to `O=S(=O)(O)C(F)(F)C(F)(F)C(F)(F)C(F)(F)C(F)(F)C(F)(F)C(F)(F)C(F)(F)F`, the Potency is 51.9 µM (active) and 48.6 µM (active).

`CNC(=S)S`: the Potency entry was “inactive”.

As to `CCOP(=S)(OCC)SCn1c(=O)oc2cc(Cl)ccc21`, the “activity change, negative = cytotoxicity” value was -10.6% (inactive).

`C[C@]12CCC(=O)C=C1CC[C@@H]1[C@@H]2CC[C@@]2(C)[C@H]1CC[C@]2(C)O`: the “activity change, negative = cytotoxicity” value was -11.1% [at 42.5 µM] (inactive).

With `Cl`, the Potency entry is “inactive”.

Consider `Nc1ccc([N+](=O)[O-])cc1N`, for which the Potency is 21.7 µM (active) and inactive.

Regarding `CCOP(=S)(OCC)SCSC(C)(C)C`, the Potency entry is “inactive”.

Turning to `C=CC(=O)OCC(CC)(COC(=O)C=C)COC(=O)C=C`, the Potency was 62.8 µM (active) and 19.3 µM (active).

For the compound `C[N+](C)(C)CC(=O)O`, the Potency entry was “inactive”.

Consider `CS(=O)(=O)NC(=O)c1cc(Oc2ccc(C(F)(F)F)cc2Cl)ccc1[N+](=O)[O-]`, for which the Potency entry is “inactive”.

Regarding `ClC(Cl)=C(Cl)C(Cl)=C(Cl)Cl`, the Potency entry was “inactive”.

Turning to `O=C1Nc2ccc(Cl)cc2C(c2ccccc2)=NC1O` (configuration not stated), the “activity change, negative = cytotoxicity” value was -14.1% (inactive).

Regarding `COP(=S)(OC)Oc1ccc(S(=O)(=O)N(C)C)cc1`, the Potency result was “inactive”.

In the case of `CCCCOCCOC(C)=O`, the Potency entry is “inactive”.

For `CC(C)(c1ccccc1)c1ccc(O)c(C(C)(C)c2ccccc2)c1`, the Potency is 21.5 µM (active) and 30.6 µM (active).

With `NN=C(N)N`, the “activity change, negative = cytotoxicity” value was 4.84% (inactive).

As to `ClCC(Cl)CCl`, the Potency entry was “inactive”.

For `[Cl-].[Cl-].[Cl-].[Fe+3]`, the Potency entry was “inactive”.

Take `C[N+](C)(C)C`: the Potency result is “inactive”.

Turning to `CC(C)(C#N)N=NC(C)(C)C#N`, the Potency result was “inactive”.

Turning to `O=[N+]([O-])c1ccc(Nc2ccccc2)cc1`, the “activity change, negative = cytotoxicity” value is -13.6% (inactive).

For the compound `C[C@]12CC[C@H]3[C@@H](CCC4=CC(=O)CC[C@@H]43)[C@@H]1CC[C@@H]2O`, the Potency result is “inactive”.

For the compound `CC[n+]1c(-c2ccccc2)c2cc(N)ccc2c2ccc(N)cc21`, the Potency is 1.53 µM (active) and 1.06 µM (active).

Take `O=C(O)c1nn(Cc2ccc(Cl)cc2Cl)c2ccccc12`: the Potency is 27.1 µM (active) and 26.6 µM (active).

With `O=NN(c1ccccc1)c1ccccc1`, the Potency entry was “inactive”.

As to `c1ccc(C2CO2)cc1` (configuration not stated), the Potency result is “inactive”.

For the compound `C[N+](C)(C)CC(=O)[O-]`, the Potency result was “inactive”.

On to `O=C1C(Cl)=C(Cl)C(=O)c2ccccc21`, for which the Potency was 27.4 µM (active) and 27.3 µM (active).

Consider `CCC[CH2][Sn]([Cl])([CH2]CCC)[CH2]CCC`, for which the Potency is 1.22 µM (active) and 1.37 µM (active).

Regarding `CC1CC(=O)O1` (configuration not stated), the Potency result is “inactive”.

Regarding `CCOP(=O)(O)OCC` (tested in a mixture with another compound), the Potency entry was “inactive and 48.2 µM (active)”.
